Screens: PubChem BioAssay, several laboratories
Rows were chosen to be rich in hits. Some 22% of all compounds tested hit in one or more screens of this group.
Measles CPE = protection of cells from measles virus. Measles virus-infected cells, CPE protection, absorbance. 140,000 compounds, 1.5% hits. protection (pct of control), % at 4 µM; in the data active = protection mostly above about 24%, no sharp cut-off; inactive = mostly below about 26%
CYP2C9 inh = inhibitors of human CYP2C9 | CYP2C9 Supersomes, luciferin-H conversion, luminescence | P11712 | inhibition, % at 5 µM | 96,000 compounds, 20% hits;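 active = blocking of liver enzyme CYP2C9 beyond about 50% at 5 µM, limit read from the data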
Target sequence (P11712 whole entry, looked up): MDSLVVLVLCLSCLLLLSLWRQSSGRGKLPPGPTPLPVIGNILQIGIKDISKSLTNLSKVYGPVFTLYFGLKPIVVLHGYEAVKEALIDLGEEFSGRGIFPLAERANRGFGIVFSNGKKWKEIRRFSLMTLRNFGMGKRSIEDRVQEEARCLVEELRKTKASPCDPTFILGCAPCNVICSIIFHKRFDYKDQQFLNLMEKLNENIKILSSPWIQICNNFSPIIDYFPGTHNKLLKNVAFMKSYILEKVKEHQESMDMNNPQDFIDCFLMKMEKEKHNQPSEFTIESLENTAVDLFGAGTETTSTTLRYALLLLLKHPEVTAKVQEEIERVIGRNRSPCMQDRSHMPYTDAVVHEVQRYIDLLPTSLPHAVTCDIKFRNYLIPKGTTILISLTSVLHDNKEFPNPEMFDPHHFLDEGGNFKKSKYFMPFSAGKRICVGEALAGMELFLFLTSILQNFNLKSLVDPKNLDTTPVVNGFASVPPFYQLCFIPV
CYP2C19 inh = blocks human cytochrome P450 2C19 | P33261 | CYP2C19 Supersomes, luciferin-H EGE luminescence, 30 min | inhibition, % at 5 µM | 96,000 compounds, 21% hits | AID 778;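 active = CYP2C19 inhibition above a set limit at 5 µM in the primary screen, cut at about 50% in these data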;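 also: plate controls were negative control wells for no effect and 2.5 mM tranylcypromine positive control for full effect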
CYP2C9 act = increases human cytochrome P450 2C9 activity | AID 1024 | P11712 | activation factor at 5 µM | 96,000 compounds, 1.4% hits | recombinant CYP2C9, luciferin-H conversion, luminescence; hits give high values; factor 1 = untreated enzyme, 0 = blocked;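 active = activation factor of 2 or more for CYP2C9 at a 5 µM dose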;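 also: 0 = sulfaphenazole-blocked wells and 1 = vehicle-only wells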
CYP2C19 act = increases human CYP2C19 enzyme activity; recombinant CYP2C19, luciferin-H EGE luminescence; hits give high values; 0 = fully inhibited enzyme, 1 = untreated enzyme; activation factor at 5 µM; P33261; 96,000 tested, under 10 active;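 active = activation factor of at least 2 at 5 µM in the primary screen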;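 also: 0 = wells with 2.5 mM tranylcypromine and 1 = vehicle-only wells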
* hit, by the source's call; nt = not tested or not shown.

SMILES	Measles CPE	CYP2C9 inh	CYP2C19 inh	CYP2C9 act	CYP2C19 act
COc1cccc(-c2noc(C(C)n3nc(C)c([N+](=O)[O-])c3C)n2)c1 (configuration not stated)	12	55*	33	0.5	0.7
COc1cccc(NC(=O)CCCOc2cc(=O)n(C)c3ccccc23)c1	6	15	64*	0.8	0.4
CC(C)(CNC(=O)c1sc2cc(F)ccc2c1Cl)N1CCOCC1	23	nt	nt	nt	nt
O=C(CSc1nnc(-c2cccs2)n1-c1cccc(Cl)c1)c1cccc2c1OCCO2	15	85*	72*	0.2	0.3
CCCN(CCC)C(=S)NC(=O)c1ccc(-c2ccccc2)cc1	33	9	-9	0.9	1.1
Cc1onc(-c2ccccc2)c1C(N)=O	2	-10	-2	1.1	1
CN(C)c1ccc(C=C2C(=O)OC(C)(C(C)(C)C)OC2=O)cc1 (configuration not stated)	19	-1	-1	1	1
CCCN(CCC)C(=O)c1ccc2c(c1)N(Cc1ccccc1)C(=O)CS2=O (configuration not stated)	1	86*	-7	0.1	1.1
COC(=O)c1c(NS(=O)(=O)c2ccc3ccccc3c2)sc2c1CCCC2	3	98*	100*	0	0
COc1ccc2[nH]c(=O)c(CN(C(=O)c3cccnc3)c3ccc(C)cc3)cc2c1	6	31	10	0.7	0.9
O[C@@H]1C2CCCC1[C@]1(O)CCCCC1C2 (some centres not stated)	5	62*	11	0.4	0.9
Cc1cccc(OCCOC(=O)C2CCN(S(=O)(=O)c3cccs3)CC2)c1	10	65*	47	0.3	0.5
COc1cc(C2C(C#N)=C(N)N(Nc3ccccc3)C3=C2C(=O)CC(C)(C)C3)ccc1OCc1ccccc1 (configuration not stated)	7	79*	21	0.2	0.8
COc1ccc(NS(=O)(=O)c2cccc(Cl)c2)cc1S(=O)(=O)N1CCCCC1	9	nt	nt	nt	nt
CCOC(=O)c1c(-c2ccccc2)csc1NC(=O)c1ccc(S(=O)(=O)N2CC(C)OC(C)C2)cc1 (configuration not stated)	14	77*	39	0.2	0.6
Cc1ccc2[nH]c(=O)c3cc(C(=O)NCCN4CCN(C)CC4)sc3c2c1	8	1	-7	1	1.1
CCOC(=O)CCc1c(C)nc2cc(C3CCCN(C(=O)OC(C)(C)C)C3)[nH]n2c1=O (configuration not stated)	28	20	-2	0.8	1
O=c1[nH]c2ccccc2n1CCCSCCCn1c(=O)[nH]c2ccccc21	12	88*	16	0.1	0.8
CC(Nc1cc(N2CCCC2)ccc1[N+](=O)[O-])c1ccccc1 (configuration not stated)	6	7	-4	0.9	1
CCCCNC(=O)CN(c1ccc(Cl)c(Cl)c1)S(C)(=O)=O	11	nt	nt	nt	nt
COC(=O)c1nn(-c2cccc(C(F)(F)F)c2)c(=O)cc1Sc1ccccn1	6	70*	56*	0.3	0.4
CC(C)CC(=O)Nc1ccc(C(=O)COc2ccc(-c3nnco3)cc2)cc1	4	93*	72*	0.1	0.3
CN(CCc1ccccn1)S(=O)(=O)c1ccccc1F	nt	-33	64*	1.3	0.4
CCCC1N2CC3([N+](=O)[O-])CN1CC([N+](=O)[O-])(C2)C3(C)C (configuration not stated)	17	nt	nt	nt	nt
COc1ccc(S(=O)(=O)Nc2nnc(CC(C)C)s2)cc1	11	63*	-2	0.4	1
SMILES	Measles CPE	CYP2C9 inh	CYP2C19 inh	CYP2C9 act	CYP2C19 act
Cn1c2ccccc2c(=O)c2c(=O)n(-c3ccccc3)c(C3CCCCC3)nc21	14	nt	nt	nt	nt
COc1ccc(NC(C)C(=O)N/N=C/c2ccccc2OCc2cccc(Br)c2)cc1 (configuration not stated)	16	nt	nt	nt	nt
CC(C)CC(OC(=O)c1ccco1)C(=O)NC1CCCCC1 (configuration not stated)	5	87*	83*	0.1	0.2
Cc1ccc(CNC(=O)CCNS(=O)(=O)c2cccs2)cc1	3	nt	nt	nt	nt
COCCCN1C(=O)c2[nH]nc(-c3cc(C)cc(C)c3O)c2C1c1ccc(O)c(OC)c1 (configuration not stated)	7	63*	87*	0.4	0.1
CN(C)S(=O)(=O)c1ccc(S(=O)(=O)N(Cc2ccco2)Cc2ccccc2Cl)cc1	18	27	2	0.7	1
COC(=O)C1=C(N)OC2=C(C(=O)CC(C)(C)C2)C1c1cccs1 (configuration not stated)	5	81*	73*	0.2	0.3
COc1ccc(NC(=O)C(CCCCNC(=O)OC(C)(C)C)NC(=O)OCc2ccccc2)cc1 (configuration not stated)	5	nt	nt	nt	nt
COC(=O)c1nn(-c2cccc(C)c2)c2nnc(Cc3ccccc3)c(=O)n12	9	nt	nt	nt	nt
Cc1oc(-c2ccccc2F)nc1CS(=O)(=O)CC(=O)N1CCOCC1	5	34	14	0.7	0.9
COc1cc(/C=N/NC(=O)c2[nH]nc3c2CCc2ccccc2-3)ccc1O	8	nt	nt	nt	nt
CON(C)c1nc(OCCNC(=O)OCc2ccc(Cl)cc2Cl)nc(N(C)C)n1	3	63*	36	0.4	0.6
COc1cccc(C2C=C(c3cccs3)Nc3ncnn32)c1OC (configuration not stated)	8	56*	43	0.4	0.6
CN1C(=O)c2c(sc3c2CC(C)(C)SC3)N2CCN=C12	nt	-12	-2	1.1	1
CCOc1ccc(-c2cc(CCCC(=O)NCc3ccc(C)cc3)no2)cc1	3	53*	36	0.5	0.6
COc1cc(CNc2ccc3[nH]c(=O)[nH]c3c2)cc(Br)c1OCC(=O)NC(C)(C)C	6	24	51*	0.8	0.5
O=C(COC(=O)c1ccccc1NC(=O)c1ccco1)Nc1ncc(Cl)cc1Cl	4	64*	28	0.4	0.7
c1ccc(CCNc2nc(-c3cccnc3)cs2)cc1	5	59*	92*	0.4	0.1
c1ccc(CSc2ncnc3c2cnn3-c2ccccc2)cc1	3	nt	nt	nt	nt
O=C(CSc1nnc(-c2ccccc2)o1)Nc1ccccc1F	0	29	57*	0.7	0.4
CCOc1ccc(S(=O)(=O)N2CCCC2)cc1	2	-26	32	1.3	0.7
Cc1ccc(-n2nc(C)c(C3C(C#N)=C(N)OC4=C3C(=O)CCC4)c2Cl)cc1 (configuration not stated)	nt	53*	91*	0.5	0.1
COc1cc(/C=N/NC(=O)c2cnccn2)cc(OC)c1OC	4	nt	nt	nt	nt
O=C(CN(c1ccc(F)cc1)S(=O)(=O)c1ccc2c(c1)OCCO2)NCc1ccncc1	12	73*	90*	0.3	0.1
Cc1cc(C)nc(NCC(O)COc2ccccc2C)n1 (configuration not stated)	23	9	87*	0.9	0.1
CCOCCCNS(=O)(=O)c1ccc2c(c1)oc(=O)n2CC(=O)OCC	6	19	-10	0.8	1.1
COc1ccc(NC(=O)CCCn2c(=O)c3sccc3n(Cc3ccc(C)cc3C)c2=O)cc1	3	nt	nt	nt	nt
